# Screening results deposited in PubChem BioAssay by The Scripps Research Institute Molecular Screening Center.
# FBW7 activator: FBW7 E3 ligase activators, primary screen, biochemical, AlphaScreen, human; F-box/WD repeat-containing protein 7 (Homo sapiens), Q969H0; actives 0.13% (n = 650,000); normalized activity (activation), % at 26.1 µM; AID 1259310, 2017; AlphaScreen FBW7–phospho-cyclin E peptide binding, activator screen; in the data active = normalized activity above about 1.9%;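 also: purified mutant Fbw7 with reduced substrate affinity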
# MITF primary: MITF inhibitors, primary screen, biochemical, AlphaScreen, human; actives 0.91% (n = 650,000); Microphthalmia-associated transcription factor (Homo sapiens), O75030; AlphaScreen MITF homodimerization, bead proximity signal; inhibition, % at 2.6 µM; in the data active = inhibition above about 50%;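 also: 0% = vehicle wells with protein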
# Target sequence (O75030 whole entry, looked up): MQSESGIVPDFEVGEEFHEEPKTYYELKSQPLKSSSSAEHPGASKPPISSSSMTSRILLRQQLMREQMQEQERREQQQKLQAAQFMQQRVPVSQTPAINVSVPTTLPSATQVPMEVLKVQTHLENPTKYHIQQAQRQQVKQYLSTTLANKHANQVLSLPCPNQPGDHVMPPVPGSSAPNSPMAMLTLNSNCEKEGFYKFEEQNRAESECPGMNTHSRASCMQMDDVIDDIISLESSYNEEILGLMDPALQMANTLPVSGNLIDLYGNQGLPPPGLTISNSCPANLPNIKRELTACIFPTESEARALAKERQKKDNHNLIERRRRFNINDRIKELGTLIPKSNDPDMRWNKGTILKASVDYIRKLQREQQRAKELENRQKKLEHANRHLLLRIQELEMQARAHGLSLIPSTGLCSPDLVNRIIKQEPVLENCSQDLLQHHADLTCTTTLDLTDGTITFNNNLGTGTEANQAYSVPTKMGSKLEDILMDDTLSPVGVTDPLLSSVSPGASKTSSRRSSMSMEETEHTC
# TEAD-YAP inh: TEAD-YAP interaction inhibition, primary screen, TEAD-YAP interaction inhibitor project, luminescence, HEK-TIYL cells. TEAD-Gal4/YAP UAS-luciferase luminescence. inhibition, % at 9.12 µM. actives 1.4% (n = 640,000); in the data active = inhibition above about 32%;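 also: 0% = median of test compound wells and 100% = reference inhibitor wells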
# GPR151 ag: activators of human GPR151, primary screen, cell-based, PathHunter beta-arrestin, luminescence; G-protein coupled receptor 151 (Homo sapiens), Q8TDV0; PathHunter beta-arrestin GPR151 cells; activation, % at 11.2 µM; AID 1508602, 2020; actives 1% (n = 650,000); in the data active = activation above about 4.9%;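 also: 0% = median of compound wells and 100% = cells with positive control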
# * = called active by the depositor. A selection: hits, their analogues and other compounds. The true share with any hit is near 3.5%.
SMILES,FBW7 activator,MITF primary,TEAD-YAP inh,GPR151 ag
CC1CCN(Cc2cc(Cn3ccnc3)c3cccnc3c2O)CC1,-1,110*,39*,0
C=CCN=C1NN=C(c2ccc3c(c2)OCCO3)CS1,0,7,51*,0
Cc1cc(/C=C2/SC(=S)N(CC(=O)O)C2=O)c(C)n1-c1cccnc1,0,11,9,-1
COc1ccc2cc(-c3cc(C(=O)N4CCN(CCO)CC4)c4ccccc4n3)ccc2c1,0,-1,70*,-1
O=C(CSCC(=O)Nc1ccccn1)Nc1ccc2ccccc2c1,0,0,-15,-1
O=C(/C=C/c1ccccc1Cl)Nc1cccc(O)c1,0,11,38*,-2
Cc1ccoc1C(=O)N1CCc2c(cnc(C)c2CNC(=O)c2ccc3nc[nH]c3c2)C1,1,10,0,1
O=C(Nc1ccc(F)cc1)c1cnc(N2CCN(c3ccccn3)CC2)c2ccccc12,0,17,0,0
CCN(c1ccc(OC)cc1)c1c(-c2ccccc2)c(=O)c1=O,0,12,48*,0
O=C1CSC(=S)N1/N=C/c1ccccc1OS(=O)(=O)c1ccccc1,0,12,5,-1
CC(=O)Nc1cccc(NC(=O)CSc2ccc(-c3nc4ccccc4[nH]3)cn2)c1,0,-6,40*,-4
COC(=O)c1c(NC(=O)CN2C(=O)c3ccccc3C2=O)sc2c1CCC(C)C2 (stereo not given),0,0,2,0
O=C(Cn1nnc(-c2ccccc2Cl)n1)Nc1ccccc1C(F)(F)F,0,-11,-7,2
Cc1cc(NC(=O)C(C)(C)C)ccc1Br,0,-7,0,2
O=C(Nc1ccc(-n2ncc3ccc(-c4nn[nH]n4)cc32)cc1)c1ccccc1,0,-14,-7,-2
COc1ccccc1-n1c(SCC(=O)Nc2nc(C)cs2)nnc1-c1ccccn1,0,-3,23,-1
CC(=O)Oc1ccc(C(=O)N2CCN(c3cccc(Cl)c3)CC2)cc1,0,-9,8,-1
Cc1ccccc1C(=O)Nc1ccc(OC(=O)c2ccccc2C)cc1,0,-4,64*,3
CC(C)N(C(=O)c1ccc(-c2nc3ccccc3s2)cc1)C(C)C,0,-11,54*,-1
CCOC(=O)c1ccc(N2NC(=O)/C(=C/c3ccc([N+](=O)[O-])o3)C2=O)cc1,0,66*,16,0
CN(C)c1ccc(-c2nc3ccccc3c(=O)[nH]2)cc1,0,7,72*,-7
Cn1cc(-c2ccc3cnc(Nc4ccc(-n5cnc(N6CCOCC6)n5)cc4)nc3c2C2CC2)cn1,0,3,81*,-1
Oc1ccc(/C=N\Nc2nncc(-c3ccccc3)n2)cc1,1,5,-1,0
COc1ccc(OC)c(NC(=O)CN(c2cc([N+](=O)[O-])ccc2OC)S(C)(=O)=O)c1,1,-2,-14,0
COc1ccc(C(=O)Nc2nc3c(s2)CCCC3)c(OC)c1OC,1,8,62*,-2
SMILES,FBW7 activator,MITF primary,TEAD-YAP inh,GPR151 ag
COc1ccccc1C(=O)Nc1cccc(N2CCC(NCc3ccsc3)CC2)c1,0,-10,-12,-1
CC(C)COC(=O)c1ccc(NC(=O)COc2ccc(Br)cc2)cc1,0,0,35*,1
CC(C)(C)c1ccc(C(=O)n2cccn2)cc1,0,7,4,2
O=C(O)c1cc(O)c(O)c(O)c1,0,76*,1,1
Cc1cc(Br)ccc1OCC(=O)N(C(C)C)C(C)C,0,40,5,2
CCN1\C(=C/C=C(C)/C=C/c2sc3ccccc3[n+]2CC)Sc2ccccc21,11*,-24,66*,2
CCOc1ccc2[nH]c(=O)c(CN(Cc3cccs3)C(=O)CC)cc2c1,0,10,33*,1
O=C1CCCN1CCn1cnc2c(Nc3ccc(N4CCOCC4)cc3)nc(N3CCN(c4ccccn4)CC3)nc21,0,6,14,0
NC(=O)c1ccccc1Nc1cc(NC(=O)Cc2ccc(CN3CCOCC3)cc2)ncc1Cl,0,4,99*,0
CC(=O)NC(C(=O)NC(Cc1ccccc1)C(N)=O)C(C)C (stereo not given),2.0*,8,-1,1
Oc1ccc(CCNc2nc(Nc3ccc(-n4ccnc4)cc3)nc3c2ncn3-c2ccccc2)cc1,0,3,16,0
[O-][n+]1onc2cc(Br)cnc21,0,61*,-3,-2
CCC(=O)Nc1sc2c(c1C(=O)OC)CCC(C)C2 (stereo not given),0,8,13,-1
O=C(Nc1ccc(S(=O)(=O)Nc2nccs2)cc1)C(Cl)Cl,0,4,3,1
CN(CCn1ccnc1)c1nc2nonc2nc1NCc1ccccc1,0,6,0,2
O=C1NC(=S)S/C1=C\c1ccc(SCc2ccco2)o1,-1,58*,18,-1
OC1CCC(Nc2nccn3c(-c4ccc5c(c4)OCO5)cnc23)CC1 (stereo not given),1.9*,15,-15,-1
COc1ccc(OC)c(/C=C2/N=C(c3cc([N+](=O)[O-])ccc3OC)OC2=O)c1,0,15,-10,0
CC(=O)Nc1ccc2nc(SCC(=O)Nc3cccc(C)c3)sc2c1,0,6,-15,3
COc1ccc(/C=C/C2=NN(c3ccccc3)C(c3ccc(OC)cc3OC)C2)c(OC)c1 (stereo not given),2.7*,-55,2,1
CN(C)CCNC(=O)c1ccc(-c2cnc3c(Nc4ccc5[nH]ccc5c4)nccn23)cc1,0,-41,39*,-1
NC(=O)c1c(NC(=O)c2cc3ccccc3o2)sc2c1CCCCC2,0,-4,42*,0
CCN1CCN(C/C=C/c2ccc(N(C)C)cc2)CC1,0,9,0,0
CCOC(=O)C1(Cc2ccc(OC)cc2)CCN(C(=O)c2cc(C(F)(F)F)[nH]n2)CC1,0,13,6,0
CC1(C)CC(NC(=O)c2ccc(CN3CCSCC3)[nH]c2=O)CCO1 (stereo not given),0,-1,0,0
SMILES,FBW7 activator,MITF primary,TEAD-YAP inh,GPR151 ag
O=C(NNC(=S)NC(=O)C(c1ccccc1)c1ccccc1)c1ccccc1O,-2,23,86*,0
Cc1ccccc1-n1c(=O)c2ccccc2n(Cc2cc(=O)n3ccccc3n2)c1=O,0,-9,-6,-1
COCc1cc(CN2CCCC2)c(O)c2ncccc12,-1,100*,81*,1
CC(=O)c1cccc(-c2nc(NCCCN3CCCC3=O)c3ncn(-c4ccsc4)c3n2)c1,1,-10,58*,1
CCOc1ccccc1CNc1nc(C)c(-c2ccn(CCO)n2)s1,0,-6,-7,0
Cc1nc(NC(=S)NC(=O)c2ccccc2)sc1C(C)(C)C,0,-3,37*,0
O=[N+]([O-])c1cc(/C=N\Nc2nccs2)ccc1O,0,95*,0,0
